# Screens deposited in PubChem by National Center for Advancing Translational Sciences (NCATS).
# The list is not random: actives were taken first. Their share in the collection is about 9.2%.
# SMN2 splice up: qHTS Assay for Enhancers of SMN2 Splice Variant Expression; HEK293 SMN2-luciferase splicing reporter, luminescence, 30-36 h; Potency, µM (titrated, usually from 46.1 µM), usual class: activators; actives 2.8% (n = 210,000); AID 1458, 2008; note: nearly all actives have a fitted effect of over 55% in size
#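 HEK293 cells carry an SMN2 […]–luciferase reporter in which exon 7 inclusion puts luciferase in frame. Cells were plated 10-12 h before compound addition, then incubated 30-36 h at 37C. ONE-Glo luminescence was read; sodium butyrate at 4.5 mM final served as control.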
# FLuc counter: qHTS profiling assay for firefly luciferase inhibitor/activator using purifed enzyme and Km concentrations of substrates (counterscreen for miR-21 project) | Luciferin 4-monooxygenase (Photinus pyralis), P08659 | purified FLuc, Km substrates, luminescence inhibition | Potency, µM (top dose mostly 57.5 µM), actives largely listed as inhibitors | actives 6.9% (n = 360,000) | AID 588342, 2011; note: nearly all actives have a fitted effect of over 55% in size
# Target sequence (P08659 whole entry, looked up): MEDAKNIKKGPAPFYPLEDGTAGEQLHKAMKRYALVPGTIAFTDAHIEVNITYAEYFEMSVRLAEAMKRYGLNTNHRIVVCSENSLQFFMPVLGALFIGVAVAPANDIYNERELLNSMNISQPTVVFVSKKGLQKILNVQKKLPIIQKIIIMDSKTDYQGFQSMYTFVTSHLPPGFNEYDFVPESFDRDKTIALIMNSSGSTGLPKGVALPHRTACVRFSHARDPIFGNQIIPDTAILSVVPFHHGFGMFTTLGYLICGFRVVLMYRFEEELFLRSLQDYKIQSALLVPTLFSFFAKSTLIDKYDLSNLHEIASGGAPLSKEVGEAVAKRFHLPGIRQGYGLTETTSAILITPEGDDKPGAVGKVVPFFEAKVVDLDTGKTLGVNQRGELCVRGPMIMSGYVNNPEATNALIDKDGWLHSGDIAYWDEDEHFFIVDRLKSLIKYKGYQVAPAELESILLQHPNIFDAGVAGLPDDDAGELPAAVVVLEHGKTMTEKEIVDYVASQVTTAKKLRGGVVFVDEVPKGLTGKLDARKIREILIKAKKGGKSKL
#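 Biochemical qHTS of compounds, final roughly 60 µM downward over six points, against 10 nM purified firefly luciferase using Km concentrations of substrates (10 uM D-luciferin, 10 uM ATP) in Tris acetate pH 7.5 buffer; luminescence output.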
# ELG1 repair inh: qHTS screen for small molecules that inhibit ELG1-dependent DNA repair in human embryonic kidney (HEK293T) cells expressing luciferase-tagged ELG1 | HEK293T ELG1-luciferase reporter, luminescence, 16 h; DNA damage induced by 5-fluorouridine | Potency, µM (series often up to 46.1 µM), actives largely listed as inhibitors | actives 2.3% (n = 330,000); note: nearly all actives have a fitted effect of over 55% in size
#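 Overnight (16 hr) co-exposure of 2,000 cells/well to 5-fluorouridine and compound at 37 °C preceded detection. Luciferase was quantified via ONE-Glo luminescence; loss of signal denotes inhibition.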
# Rab9 promoter act: qHTS Assay for Rab9 Promoter Activators. Potency, µM (doses to about 9.22 µM), usual class: activators. AID 485297, 2010. Huh7 Rab9 promoter-luciferase reporter, luminescence, 24 h. actives 2.8% (n = 320,000); note: nearly all actives have a fitted effect of over 60% in size
#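 Stable Rab9-luc Huh7, 1500 cells/well, 2 h settle; cmpd in DMSO, 24 h, 37 °C/5% CO2; luciferase reagent 10 min RT; luminescence.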
# ELG1 genotoxic: qHTS screen for small molecules that induce genotoxicity in human embryonic kidney (HEK293T) cells expressing luciferase-tagged ELG1 | actives 1.3% (n = 330,000) | Potency, µM (series often up to 46 µM), hits mostly activators | HEK293T ELG1-luciferase reporter, luminescence, 16 h; note: nearly all actives have a fitted effect of over 60% in size
#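 After overnight (16 hr) compound treatment at 37 °C, ELG1-luciferase HEK293T cells were lysed with ONE-Glo; luminescence quantified 30 min later at room temperature.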
# NPC1 prom act: qHTS Assay for NPC1 Promoter Activators; actives 2.4% (n = 320,000); Potency, µM (titrated, usually from 9.22 µM), hits mostly activators; Huh7 NPC1 promoter luciferase reporter, 24 h; note: nearly all actives have a fitted effect of over 60% in size
#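 Luminescence read-out of NPC1 promoter-driven luciferase in stably transfected Huh7 cells; compounds delivered in DMSO and left 24 h at 37C, 5% CO2, qHTS titration format.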
# A number is an active result; n = inactive; u = inconclusive; x = not tested or not shown; [ ] = another dose, or the depositor's remark. Calls come from the whole dose curve; as a rule, active = well fitted curve in the direction sought with a large enough effect; inconclusive = small, poorly fitted or top-dose-only effect, or another doubt; inactive = no such curve, though single readings can be large; an effect the other way counts as inactive or inconclusive.
SMILES,SMN2 splice up,FLuc counter,ELG1 repair inh,Rab9 promoter act,ELG1 genotoxic,NPC1 prom act
C(=Nc1cccc2c(N=Cc3ccco3)cccc12)c1ccco1,n,n,n,n,n,n
Cc1ccc(SCCNC(=O)CN(c2cccc(C)c2C)S(C)(=O)=O)cc1,n,n,x,x,x,x
NC(=O)C1CCN(C(=O)COc2ccc(Nc3ccccc3)cc2)CC1,x,n,n,n,n,n
O=c1c2c3c(sc2nc2n1CCCCC2)CCCC3,u,19µM,u,u,23.1µM,u
CCC1CN(CC(=O)NCc2cccc(Br)c2)c2ccccc2S1 (stereo not given),x,n,x,x,x,x
COc1ccc(NC(=O)c2ccc3[nH]c(C)c(C)c3c2)cc1,x,13µM,u,u,n,n
CC1(c2nnc(-c3cccc(Cl)c3)o2)CC(c2ccc(OC(F)(F)F)cc2)=NO1 (stereo not given),x,n,n,n,n,n
COc1ccc(C(=O)NCc2nnc(SCC(=O)Nc3ccc(C)cc3)n2-c2ccccc2)cc1,n,n,x,x,x,x
O=C(CSc1nnc(Nc2ccccc2)s1)NC1CCCC1,x,x,n,x,n,x
Cn1c(=O)n(C)c2cc(N3CCOCC3)c(NS(=O)(=O)c3ccc(Br)cc3)cc21,13µM,n,x,x,x,x
Oc1sc(C=Nc2ccc(F)cc2)c2ccccc12,10µM,u,u,2.82µM,n,3.16µM
COc1ccc(C(=O)Nc2cc3c4c(c2)C(C)C(=O)N4CCC3)cc1OC (stereo not given),x,n,u,n,u,n
COc1ccc(C(=O)N2c3ccccc3C(=O)OC2c2ccc3c(c2)OCO3)cc1 (stereo not given),13µM,19µM,u,u,n,u
O=C(CSc1nnc2scc(-c3ccccc3)n12)Nc1nsc(-c2ccccc2)n1,n,n,9.2µM,n,n,n
CCN1CCc2c(sc(NC(=S)NC(=O)c3ccccc3)c2C#N)C1,n,n,n,n,n,n
CN1CCC(OC(=O)COc2ccc(F)cc2)CC1,n,n,u,n,n,n
CCC1CCCCN1C(=O)c1cc(-c2ccc(Cl)c(Cl)c2)on1 (stereo not given),n,19µM,u,u,u,u
O=C(Nc1nnc(C2CC2)s1)c1cccs1,x,u,u,3.2µM,u,2.8µM
COc1ccc(NC(=O)Cc2nnc(SCC(=O)c3ccccc3)n2C)cc1,x,n,n,n,n,n
Cc1ccc(C2=NC(=O)/C(=C/c3cc(O)c(O)c(Br)c3)S2)cc1,n,8.5µM,n,n,n,n
Cc1c(C(=O)Nc2cccnc2Cl)oc2ccccc12,x,u,u,3.2µM,u,2.5µM
COc1ccc2[nH]c(C(=O)Nc3ccc4c(c3)OCO4)cc2c1,x,4.8µM,u,2.8µM,n,3.2µM
N[C@H](C(=O)O)[C@H]1C[C@H]1C(=O)O,n,x,x,x,x,x
O=C(OCC(=O)N1CCCC1=O)C1CCN(S(=O)(=O)c2c(Cl)cccc2Cl)CC1,x,n,n,n,n,n
CC(=O)N1CCN(C(=O)c2ccc(NS(=O)(=O)c3ccc4c(c3)OCCO4)cc2)CC1,x,n,n,n,n,n
SMILES,SMN2 splice up,FLuc counter,ELG1 repair inh,Rab9 promoter act,ELG1 genotoxic,NPC1 prom act
COc1ccccc1CNc1ncnc2c1cnn2-c1ccc(C)cc1,x,16.9µM,x,x,x,x
COc1ccc(-c2cc3ccc(OC)cc3cn2)cc1,x,0.19µM,u,0.32µM,u,0.28µM
CC1=NC(=O)C(N=Nc2ccccc2C(=O)O)N1c1ccccc1 (stereo not given),n,15µM,n,n,n,n
COc1ccc(C(=O)NCc2ccon2)cc1OC1CCN(C(C)C)CC1,x,n,n,n,n,n
Cc1cccc(N2CCN(C(=O)c3cc4ccc5cccnc5c4[nH]3)CC2C)c1 (stereo not given),x,n,x,x,x,x
CN=c1c([N+](=O)[O-])nn(-c2ccc3c(c2)OCCO3)n1O,n,n,u,u,u,n
CCn1c(=O)cc(SCC(=O)N2CCN(C3CCCCC3)CC2)c2ccccc21,10µM,n,u,n,n,n
C(=C\c1nnc2c3ccccc3ncn12)/c1ccccc1,14µM,1.7µM,u,3.2µM,u,4.5µM
O=C(O)CCC(=O)C(=O)O,n[9.22 µM],x,x,x,x,x
CC(C)OCCCNC(=O)CCCC(=O)Nc1ccc(OCCc2ccccc2)cc1,x,n,n,n,n,n
C=CC[C@H](CC(=O)N[C@H](CO)Cc1ccccc1)C(=O)N[C@@H](COC(=O)[C@@H](CC=C)CC(=O)OC(C)(C)C)Cc1c[nH]c2ccccc12,x,x,u,x,n,x
Cc1ccc(-c2cc(C(F)(F)F)nc(SCC(=O)c3cccc([N+](=O)[O-])c3)n2)cc1,n,n,18µM,n,n,n
CN1CCN(C=Nc2nc3ccccc3nc2N2CCCC2)CC1,n,n,n,n,n,n
O=C(c1cc2cc(Br)ccc2o1)N1CCCC1,n,u,u,u,u,u
Cn1c(=O)cc(SCC(=O)NCc2ccco2)c2ccccc21,x,n,n,n,n,n
CCc1cccc2c(C(=O)COC(=O)c3ccccc3)c[nH]c12,n,2.4µM,u,u,u,u
O=C(Nc1cccnc1)c1noc2c1CCCC2,n,u,u,u,u,u
O=c1c2c3c(sc2nc2n1CCC2)CCCC3,x,n,n,n,n,n
CC(C)CN1C(=O)c2ccc(C(=O)Nc3ccccn3)cc2C1=O,n,2.7µM,u,u,u,u
O=C(Oc1ccc(-c2cnc3ccccc3n2)cc1)c1cc([N+](=O)[O-])ccc1Cl,u,u,u,n,u,3.98µM
Brc1ccc(-c2ccc(CNCc3ccccn3)o2)cc1,x,15µM,n,n,n,n
Cc1c(Cl)cccc1NC(=O)C(CCS(C)(=O)=O)N1Cc2ccccc2C1=O (stereo not given),x,n,x,x,x,x
O=C(Nc1ccc2c(c1)CCC2)c1cc(S(=O)(=O)N2CCN(c3ccccc3)CC2)ccc1Cl,n,n,n,n,n,n
CC(C)CC1Nc2ncnc(N3CCN(c4ccccn4)CC3)c2N(Cc2ccccc2)C1=O (stereo not given),x,x,n,x,n,x
Cc1cc(C(=O)COC(=O)c2ccco2)c(C)n1Cc1ccco1,n,0.21µM,u,1.4µM,2.6µM,u
O=C(Nc1cc2c(cc1Br)OCCCO2)c1cccnc1,x,u,u,n,u,n
CCN(C(=O)CCS(=O)(=O)c1cc2c(cc1Cl)NC(=O)CO2)c1ccccc1,x,n,n,n,n,n
Cc1ccc(Nc2nnc(SCC(=O)Nc3cccc(S(=O)(=O)N4CCCCC4)c3)s2)cc1,n,2.69µM,n,n,n,n
